PKM2 inh: qHTS Assay for Inhibitors of Human Muscle isoform 2 Pyruvate Kinase | Pyruvate kinase PKM (Homo sapiens), P14618 | purified PKM2, ATP generation, Kinase-Glo luminescence | Potency, µM (titrated, usually from 57.5 µM), for the others: at the top dose activity change, negative = inhibition, actives largely listed as inhibitors | hit rate 0.058% among 260,000 | AID 1634, 2009; note: potency is the fitted concentration of half-maximal effect; nearly all actives have a fitted effect of over 60% in size
Target sequence (P14618 whole entry, looked up, canonical isoform): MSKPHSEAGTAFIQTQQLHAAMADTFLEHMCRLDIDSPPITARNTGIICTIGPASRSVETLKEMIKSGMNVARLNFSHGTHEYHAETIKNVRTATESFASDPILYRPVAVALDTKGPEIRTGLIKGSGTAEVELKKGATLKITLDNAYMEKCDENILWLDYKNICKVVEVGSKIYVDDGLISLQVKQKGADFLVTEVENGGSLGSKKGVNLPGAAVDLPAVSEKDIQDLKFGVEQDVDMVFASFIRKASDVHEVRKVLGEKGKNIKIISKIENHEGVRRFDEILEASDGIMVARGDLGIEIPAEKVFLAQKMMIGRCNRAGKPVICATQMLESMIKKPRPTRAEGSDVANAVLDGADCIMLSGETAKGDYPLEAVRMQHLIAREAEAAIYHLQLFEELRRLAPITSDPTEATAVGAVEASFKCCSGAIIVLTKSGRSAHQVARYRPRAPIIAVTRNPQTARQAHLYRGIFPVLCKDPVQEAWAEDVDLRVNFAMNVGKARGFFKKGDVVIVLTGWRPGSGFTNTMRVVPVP
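Coupled luciferase luminescence (Kinase-Glo) detects ATP generated from 0.1 mM ADP and 0.5 mM PEP in imidazole buffer pH 7.2 with KCl, MgCl2; 1 h at room temperature. Enzyme at intermediate activity; normalized to uninhibited and no-enzyme controls.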
PKM2 inh CRC: Confirmation Concentration-Response Assay for Inhibitors of Human Muscle isoform 2 Pyruvate Kinase; shares compounds with PKM2 inh; purified hPK-M2, Kinase-Glo ATP luminescence, 1 h; Potency, µM (highest dose often 57.5 µM), inactives show at the highest dose activity change, negative = inhibition, usual class: inhibitors; hit rate 50% among 55; AID 2263, 2010
PKM2 FLuc cs: Secondary assay for Inhibitors of Human Pyruvate Kinase M2 isoform: FLuc Counterscreen. shares compounds with PKM2 inh. Kinase-Glo firefly luciferase, luminescence, 8 min. Potency, µM (top dose mostly 57.5 µM), for the others: at the top dose activity, negative = inhibition, actives largely listed as inhibitors. hit rate 30% among 55
PKM2 LDH couple: Secondary assay for Inhibitors of Human Pyruvate Kinase M2 isoform; 55 tested, under 10 active; AID 2267, 2010; purified hPK-M2, LDH-coupled NADH fluorescence kinetic; shares compounds with PKM2 inh; Potency, µM (series often up to 57.5 µM), for inactives: at the top dose activity change, negative = inhibition, usual class: inhibitors
* hit, by the source's call; ? = inconclusive; . = no result shown. This excerpt belongs to a sample that is enriched for hits. Calls come from the whole dose curve; as a rule, active = well fitted curve in the direction sought with a large enough effect; inconclusive = small, poorly fitted or top-dose-only effect, or another doubt; inactive = no such curve, though single readings can be large; an effect the other way counts as inactive or inconclusive.

SMILES | PKM2 inh | others
Cc1noc(NS(=O)(=O)c2ccc(N/C=C\C(=O)c3ccc4c(c3)OCO4)cc2)c1C | 14.6%
CC1C/C(=C/c2ccccn2)C(=O)/C(=C/c2ccccn2)C1 (stereo not drawn) | 41.2%
Cc1cc2c(cc1S(=O)(=O)N(C)c1ccccc1)n(C)c(=O)n2C | 70.4%
O=C1C=CC(=O)N1CCCCCCN1C(=O)C=CC1=O | 10µM* | PKM2 inh CRC=6.51µM*;PKM2 FLuc cs=-0.8%;PKM2 LDH couple=-28.5%
O=C(NCCc1ccccc1)c1c(O)c2ccccc2[nH]c1=O | 35.6%
CCOc1cc(/C=C2/C(=O)ON=C2C)ccc1OCc1ccccc1F | 104.3%
Cc1cccc(NC(=O)c2cc([N+](=O)[O-])ccc2NCC2CCCO2)n1 (stereo not drawn) | 46.9%
O=C1CS/C(=C\S(=O)(=O)c2ccc(Cl)cc2)N1 | 53.4%
COc1ccc(C(=O)NNC(=O)c2ccccn2)cc1 | 3.55µM*
CCN1C(=O)N/C(=C/c2ccc(C)o2)C1=O | 39.9%
Cn1c(SCC(=O)N/N=C/C=C\c2ccco2)nc2ccccc21 | 101.6%
Cn1c(N=Nc2ccccc2)nc2ccccc21 | 5.62µM* | PKM2 inh CRC=13µM*;PKM2 FLuc cs=5.17µM*;PKM2 LDH couple=29.6%
COc1ccc(OC)c(/C=N/NC(=O)c2cc(-c3ccc(C)o3)nc3ccccc23)c1 | 69.7%
CC1Cc2nc(SCC(=O)Nc3nccs3)n(C)c(=O)c2S1 (stereo not drawn) | 38.7%
COc1ccc(/C=C/C(=O)c2ccccn2)cc1 | 15.8µM*
CC(=O)c1cc2c(cc1NC(=O)CSc1nc3ccccc3[nH]1)OCO2 | 32.0%
CCN(CC)S(=O)(=O)c1cc(C(=O)Nc2ccc(Cl)cn2)ccc1C | 1.8%
COc1ccc(S(=O)(=O)N(C(C)=O)c2ccc3oc(=O)sc3c2)cc1 | 79.9%
Cc1occc1C(=O)N/N=C/c1ccc2c(c1)OCO2 | 5.62µM* | PKM2 inh CRC=13µM*;PKM2 FLuc cs=2.59µM*;PKM2 LDH couple=-0.4%
CC(=O)N(c1ccccc1)C1SC(=O)N(c2ccccc2)C1=O (stereo not drawn) | 77.3%
COc1ccc(C(=O)Nc2cccc(OC)c2)cc1 | ? | PKM2 inh CRC=?;PKM2 FLuc cs=?;PKM2 LDH couple=-9.6%
CC(=O)c1c(C)oc2ccc(N(C(C)=O)S(=O)(=O)c3cccc4cccnc34)cc12 | 75.8%
O=C1C(c2cc(=O)c3ccccc3[nH]2)=C(O)c2ccccc21 | 11.2µM* | PKM2 inh CRC=16.3µM*;PKM2 FLuc cs=-12.9%;PKM2 LDH couple=?
CCc1ccccc1NC(=S)NCc1ccc2c(c1)OCO2 | -14.7%
COc1ccc(CC(=O)N2CCN(S(=O)(=O)c3cccs3)CC2)cc1OC | 56.9%
SMILES | PKM2 inh | others
O=C(OCc1ccc(Cl)cc1Cl)c1cccnc1Cl | 43.6%
CCNS(=O)(=O)c1c(C)cc(N2CCCC2=O)cc1C | 47.4%
O=[N+]([O-])c1ccc(S(=O)(=O)NCCN2CCOCC2)cc1 | 48.4%
CCc1ccc(NC(=O)Cn2ccn(-c3cccc(Cl)c3)c(=O)c2=O)cc1 | 32.8%
COc1ccc(C(=O)O/N=C(\N)Cc2ccc(Cl)cc2)cc1OC | 52.4%
Cn1c(CCNC(=O)C2CCCCC2)nc2cc([N+](=O)[O-])ccc21 | 50.4%
C/C(=N\NC(=S)Nc1ccccc1C)C1Cc2ccccc2C(=O)O1 (stereo not drawn) | 49.3%
COc1ccc(C(C)(C)C)cc1NC(=O)c1[nH]c(C)c(C(C)=O)c1C | 61.1%
CC(CCc1ccco1)NC(=O)c1cc2c(-c3ccccc3F)nn(C)c2s1 (stereo not drawn) | 49.8%
CN(CC1CCCN(CCc2cccc(C(F)(F)F)c2)C1)C(=O)c1cc2ccccc2o1 (stereo not drawn) | 38.1%
COC(=O)CN(c1cc(Cl)ccc1OC)S(=O)(=O)c1ccc(OC)c(OC)c1 | 35.4%
Cc1ccc(CC2CC(=O)N(Cc3ccco3)C2=O)cc1 (stereo not drawn) | 30.3%
Cc1c(OC(C)C(=O)N[C@H](C(=O)O)c2ccccc2)ccc2c3c(c(=O)oc12)CCCC3 (stereo partly drawn) | -0.3%
Cc1ccccc1Nc1c(-c2ccc(Cl)s2)nc2ccccn12 | . | PKM2 inh CRC=4.9%;PKM2 FLuc cs=0.2%;PKM2 LDH couple=?
CC(=O)Nc1sc(N/N=C\c2ccccc2F)nc1-c1cccs1 | 50.9%
C=CCSc1nc2ccccc2n1Cc1nnc(-c2cccs2)o1 | 49.4%
O=C(Nc1ccc(NC(=S)NC(=O)c2cccs2)cc1)c1ccco1 | 107.8%
O=C(NC(=O)c1ccccc1)Nc1ccccn1 | 5.01µM* | PKM2 inh CRC=11.6µM*;PKM2 FLuc cs=5.17µM*;PKM2 LDH couple=-2.1%
CCOc1ccc(CNc2cccc(SC)c2)cc1 | 77.3%
O=C(CCCn1c(=S)[nH]c2cc3c(cc2c1=O)OCO3)NC1CC1 | 113.0%
CC(=O)N1N=C(c2ccncc2)CC1c1ccccc1O (stereo not drawn) | 125.7%
Cc1ccc(N(Cc2cc3ccc(C)cc3[nH]c2=O)S(C)(=O)=O)c(C)c1 | 74.3%
NC(=O)c1oc2ccccc2c1NC(=O)CCc1ccccc1 | 5.5%
Cc1cc(NC(=O)CSc2nc3c(cc2C#N)CCCC3)no1 | 22.7%
c1cncc(CSc2nnc3ccc(-c4cccs4)nn23)c1 | 94.0%
SMILES | PKM2 inh | others
S=C(c1ccc(-c2ccc(Cl)cc2Cl)o1)N1CCCC1 | 107.8%
COc1cc(/C=C/C(=O)CC(=O)/C=C/c2ccc(O)c(OC)c2)ccc1O | 30.3%
Cc1ccnc(NC(=O)c2ccc3c(c2)OCO3)c1 | 12.6µM* | PKM2 inh CRC=16.3µM*;PKM2 FLuc cs=13µM*;PKM2 LDH couple=-10.4%
CCn1c(C)c(C)c2cc(C(=O)NCCc3ccco3)ccc21 | 76.0%
OC(COc1ccc(-c2ccccc2)cc1)CN1CCOCC1 (stereo not drawn) | -0.2%
Cc1oc2c(C)c(O)ccc2c(=O)c1-c1nncn1-c1ccccc1 | 82.1%
Cn1c(Cn2cnc3ccccc32)nc2ccccc21 | 58.8%
CC1=NN(c2nc3ccccc3[nH]2)C(=O)/C1=C/N(C)C | 6.31µM* | PKM2 inh CRC=2.31µM*;PKM2 FLuc cs=6.51µM*;PKM2 LDH couple=-6.4%
O=C(Oc1ccc(OC(=O)c2ccco2)c(S(=O)(=O)c2ccc(Br)cc2)c1)c1ccco1 | 69.2%
Cn1c(=O)cc(SCC(=O)N2CCN(c3ccccn3)CC2)c2ccccc21 | 30.6%
COc1ccc(CNC(=O)c2c(C)nc3ccccn23)cc1 | 43.1%
CCn1c(=O)cc(OCC(=O)O)c2ccccc21 | 91.6%
CCS(=O)(=O)N1Cc2ccccc2CC1C(=O)Nc1nc2ccccc2[nH]1 (stereo not drawn) | 35.6%
O=C(NCCOc1ccccc1)C1CCCCC1 | 35.1%
Cc1ccc(OCCNC(=O)/C=C/c2ccco2)cc1C | 30.7%
C=C1C(=O)C=C2CN(C(=O)c3ccccc3)[C@@](Cc3ccc(OC)cc3)(C(=O)OC)[C@@H]12 | 42.1%
Cc1cccc(NC(=O)CSc2ccc(-c3cccnc3)nn2)c1 | 52.7%
Cc1ccc(Cn2ncc3c(N4CCCC4)ncnc32)cc1 | 73.7%

Compound activity as filed in PubChem BioAssay.
